The source of these data is PubChem BioAssay (NCI).

Compounds without any hit were thinned out: in the full panel of roughly 79,000, 15% have a hit. Values without a mark were called inactive. The source made the active and inactive calls. No stated cut-off is given here; in the data, active means growth inhibition above about 70%; inactive means the rest.

Assay [1] is described as follows: NCI Yeast Anticancer Drug Screen. Data for the rad50 strain (AID 155).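 Further: 0% = growth of vehicle-only cultures of the same strain.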 The following applies: S. cerevisiae rad50 strain growth inhibition; at 50.0 µM; hits give high values. The method, boiled down:
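Cells are treated with compound, grown, and their growth is then scored against vehicle-only cultures of the same repair-deficient yeast strain.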

A short description of assay [2]: NCI Yeast Anticancer Drug Screen. Data for the mec2-1 strain (AID 157). The following applies: S. cerevisiae mec2-1 strain, at 50.0 µM, hits give high values. The method in brief: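 Vehicle-treated cultures served as reference for growth inhibition of compound-exposed mec2-1 yeast.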
Assay [3] is described as follows: NCI Yeast Anticancer Drug Screen. Data for the sgs1 mgt1 strain (AID 161).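 Further: 0% = growth of cultures given vehicle only.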 The following applies: S. cerevisiae sgs1 mgt1 strain, at 50.0 µM, hits give high values. The method in brief:
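Test agents were incubated with a DNA-repair-mutant yeast strain. Growth was then read and compared against vehicle-treated controls.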

Assay [4] in a line: NCI Yeast Anticancer Drug Screen. Data for the cln2 rad14 strain (AID 165).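 Further: 0% = growth equal to vehicle treated cultures.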 The following applies: S. cerevisiae cln2 rad14 strain, at 50.0 µM, hits give high values. The method in brief:
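Each compound was tested on cln2 rad14 yeast. Inhibition of growth was calculated against vehicle-exposed controls.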

Assay [5] is described as follows: NCI Yeast Anticancer Drug Screen. Data for the bub3 strain (AID 167). The following applies: S. cerevisiae bub3 mutant strain, at 50.0 µM, hits give high values. The method in brief: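 Part of a panel of yeast mutants defective in DNA damage repair or cell cycle regulation. Each strain is grown with compound, and inhibition is calculated relative to solvent-treated cultures.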

A short description of assay [6]: NCI Yeast Anticancer Drug Screen. Data for the mlh1 rad18 strain (AID 175). The following applies: S. cerevisiae mlh1 rad18 strain growth inhibition; at 50.0 µM; hits give high values. The method, boiled down: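 Vehicle-treated cultures served as the reference for growth inhibition in a yeast strain carrying DNA damage repair alterations exposed to each compound.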

In the case of `CCCCC(N)CSSCC(N)CCCC` (stereo unspecified), the growth inhibition in assay [1] is -20.8%; in assay [2] it was -44%; in assay [3], -23.3%; in assay [4] it was -20.1%; in assay [5], -50.6%; in assay [6] it was -35.6%.
Turning to `CC(=O)OC1C(=O)OCC23CCC(C)=CC2OC2CC(OC(=O)/C=C/C=C/C(=O)OCCC1C)C3(C)C21CO1` (stereo unspecified), the growth inhibition was -35.5% in assay [1]; -4.45% in assay [2]; -31.3% in assay [3]; -4.4% in assay [4]; -22.6% in assay [5]; -19.6% in assay [6].
For `O=C(c1ccc(Cl)c(Cl)c1)n1c2ccccc2c2ccccc21`, the growth inhibition in assay [1] was -0.65%; in assay [2], -47.5%; in assay [3], -12.3%; in assay [4], 3.8%; in assay [5], -4.1%; in assay [6] it was 2.4%.
Turning to `O=C(O)C1C2C=CC(O2)C1C(=O)Nc1ccccc1` (stereo unspecified), the growth inhibition in assay [1] was 13.7%; in assay [2] it was 3.5%; in assay [3], 7.5%; in assay [4] it was -1.9%; in assay [5], -19.4%; in assay [6], 8.3%.
On to `O=C1NC2(CCN(CCc3ccccc3)CC2)Oc2ccccc21`, for which the growth inhibition in assay [1] was 28.9%; in assay [2], -10.2%; in assay [3], 15.7%; in assay [4], 17.6%; in assay [5], 11.5%; in assay [6], 11.1%.
For the molecule `O=C1c2ccccc2CC12Cc1ccccc1C2`, the growth inhibition in assay [1] was 2.05%; in assay [2] it was -17.4%; in assay [3], -3.85%; in assay [4], -15.3%; in assay [5], -29.7%; in assay [6], 0.15%.
Turning to `Nc1nc(N)c(N=Nc2ccc(C(=O)O)c(O)c2)c(N)n1`, the growth inhibition in assay [1] is 5.5%; in assay [2] it was 3.5%; in assay [3], -0.7%; in assay [4], 12.8%; in assay [5] it was -11.9%; in assay [6], 13%.
Regarding `C=C(C)C1Cc2cc(C(C)=O)ccc2O1` (stereo unspecified), the growth inhibition in assay [1] was 12.7%; in assay [2], -11.7%; in assay [3] it was 9.55%; in assay [4], 5.8%; in assay [5] it was -4%; in assay [6], -59.2%.
For the molecule `CC1COC(C(C)c2ccccc2)O1` (stereo unspecified), the growth inhibition in assay [1] is -0.05%; in assay [2], -18.4%; in assay [3], -10.8%; in assay [4], -35.2%; in assay [5], -29.9%; in assay [6] it was 6.1%.
Consider `O=C1NC(=S)N(c2ccccc2)C1=O`, for which the growth inhibition in assay [1] was -19.4%; in assay [2], -7.65%; in assay [3], -24.2%; in assay [4], -30.2%; in assay [5] it was -2.5%; in assay [6], -11.8%.
Consider `O=[N+]([O-])c1cc([N+](=O)[O-])c2ccccc2c1NS(=O)(=O)c1ccc(Br)cc1`, for which the growth inhibition was 7.35% in assay [1]; 18.9% in assay [2]; 36.4% in assay [3]; 0.7% in assay [4]; 36% in assay [5]; 70.5% (active) in assay [6].
For `CC(=O)OC1C(O)C(C)OC(OC2C(C)OC(OC(=O)[C@@H]3CC[C@@H]4[C@H](C3)OC3(C[C@@H](OC(=O)/C=C/c5ccccc5)[C@@H](C)CO3)[C@@]43CO3)C(O)C2OC(C)=O)C1O` (stereo partly specified), the growth inhibition was 91% (active) in assay [1]; 93.4% (active) in assay [2]; 92.2% (active) in assay [3]; 90.1% (active) in assay [4]; 91.1% (active) in assay [5]; 91.8% (active) in assay [6].
With `CC1(C)C(=O)/C=C\C(=O)C(C)(C)C(=O)/C=C\C(=O)C(C)(C)C(=O)/C=C\C(=O)C(C)(C)C(=O)/C=C\C1=O`, the growth inhibition in assay [1] is 12.1%; in assay [2], 0.25%; in assay [3] it was -9.05%; in assay [4], 10.5%; in assay [5] it was -13.2%; in assay [6], 12.7%.
Take `OC1CC2C=CC1CC2` (stereo unspecified): the growth inhibition was 14.9% in assay [1]; 10.3% in assay [2]; 2.4% in assay [3]; 13.2% in assay [4]; 25.1% in assay [5]; 14.4% in assay [6].
Turning to `CCC(C)(O)c1cnc(CC(C)C)c(=O)n1O` (stereo unspecified), the growth inhibition in assay [1] is 55.5%; in assay [2], 32.9%; in assay [3] it was 43.3%; in assay [4] it was 38.7%; in assay [5], 38.4%; in assay [6], 52.2%.
In the case of `CCOC(=O)CCC1CCCO1` (stereo unspecified), the growth inhibition is -3.6% in assay [1]; -19.1% in assay [2]; -19.9% in assay [3]; -4.8% in assay [4]; -6.85% in assay [5]; -1.05% in assay [6].
For `O=C1Sc2ccccc2Cn2cccc21`, the growth inhibition in assay [1] is -1.7%; in assay [2], 13%; in assay [3], 13.3%; in assay [4] it was -19.6%; in assay [5], -6.3%; in assay [6] it was 8.7%.
As for `COC1=Cc2nc3ccccc3nc2OC1(C)C`, the growth inhibition in assay [1] was -13.2%; in assay [2], 3.15%; in assay [3] it was 10.6%; in assay [4], -16.4%; in assay [5] it was 17.8%; in assay [6], 3.75%.
In the case of `CC(=O)N(C(C)=O)c1ccc2c(c1)Cc1ccccc1-2`, the growth inhibition in assay [1] is 14.9%; in assay [2], -12.9%; in assay [3], 17.4%; in assay [4], 3.85%; in assay [5], 35.3%; in assay [6], 15.1%.
In the case of `CC(C)CC(NC(=O)C(O)C(N)Cc1ccccc1)C(=O)O` (stereo unspecified), the growth inhibition in assay [1] is 56.5%; in assay [2], 26.6%; in assay [3], 60.4%; in assay [4] it was 47.8%; in assay [5], 36%; in assay [6], -21.7%.
As for `CC(=O)[C@@H](C)C(=O)N1C(=O)OC[C@@]12[C@@H]1CC[C@@H](C1)C2(C)C`, the growth inhibition in assay [1] is -13.8%; in assay [2] it was -31.4%; in assay [3] it was -25.9%; in assay [4], -26.4%; in assay [5], 10.8%; in assay [6] it was -32%.
